D2 ag-1: HTS Assay for Allosteric Agonists of the Human D2 Dopamine Receptor: Primary Screen for Agonists | HEK293 T-REx D2 cells, calcium flux agonist mode | activation, % at 2 µM | hit rate 0.53% among 340,000 | AID 485358, 2010;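 active = activation over 3 SD above normal in the single-dose calcium agonist read, cut at about 30% in these data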; also: 0% is about no effect
Target sequence (P14416 whole entry, looked up): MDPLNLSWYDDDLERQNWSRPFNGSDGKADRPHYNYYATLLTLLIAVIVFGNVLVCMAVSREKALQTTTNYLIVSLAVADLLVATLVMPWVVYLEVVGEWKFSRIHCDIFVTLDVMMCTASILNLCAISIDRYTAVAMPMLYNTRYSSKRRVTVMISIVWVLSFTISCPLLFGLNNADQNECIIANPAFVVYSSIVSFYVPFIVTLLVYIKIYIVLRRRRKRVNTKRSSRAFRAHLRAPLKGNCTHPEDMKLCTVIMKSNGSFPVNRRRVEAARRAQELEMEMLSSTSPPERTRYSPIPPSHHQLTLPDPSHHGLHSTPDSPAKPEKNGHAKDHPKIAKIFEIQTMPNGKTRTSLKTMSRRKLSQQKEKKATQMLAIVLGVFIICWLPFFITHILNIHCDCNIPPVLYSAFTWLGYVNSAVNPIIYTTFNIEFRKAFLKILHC
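Agonism scored from kinetic calcium signal (1 read/sec, 180 s) following compound pin transfer, after a 10 s baseline. Cells: HEK293 Trex line expressing inducible D2 receptor coupled to calcium, dye-loaded after overnight culture at 30 C.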
D2 ag-2: Beta-Arrestin HTS for Positive Allosteric Modulators of the Human D2 Dopamine Receptor: Agonists; D(2) dopamine receptor (Homo sapiens), P14416; DiscoveRx PathHunter D2 beta-arrestin, luminescence, 90 min; 100% = 57 uM dopamine signal; activation, % (test concentration not listed); hit rate 0.084% among 360,000; AID 624465, 2012; in the data active = activation above about 40%; inconclusive = between about 15% and that limit
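DiscoveRx PathHunter D2 beta-arrestin cells (2,100/well) attached overnight, then compound-stimulated 90 min at 37 C in HBSS/10 mM HEPES/0.1% Tween-20 buffer; beta-galactosidase complementation read by luminescence after 1 h at ambient temperature. Dopamine 57 uM final (EC100) as control.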
D2 antag: HTS Assay for Allosteric Antagonists of the Human D2 Dopamine Receptor: Primary Screen for Antagonists | D(2) dopamine receptor (Homo sapiens), P14416 | HEK293 TREx D2 cells, calcium flux, dopamine EC80 | inhibition, % at 10 µM | hit rate 2% among 340,000; in the data active = inhibition above about 30%; inactive = below that, where a call was filed; also: 0% is about no effect
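Read-out: kinetic calcium fluorescence (1 cycle/s) in inducible HEK293 T-REx D2 cells after an EC80 dopamine addition that followed 180 s compound preincubation. Loss of the dopamine response indicates antagonism.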
D2 PAM-1: HTS Assay for Positive Allosteric Modulators of the Human D2 Dopamine Receptor: Primary Screen for Potentiators | hit rate 0.34% among 340,000 | potentiation, % at 10 µM | D(2) dopamine receptor (Homo sapiens), P14416 | AID 485347, 2010 | HEK293 T-REx D2, calcium flux, EC20 dopamine potentiation;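 active = potentiation over 3 SD above the plate norm, cut at about 30% in these data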; also: 0% is about no effect
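Tetracycline-induced Hek293 Trex D2 cells, force-coupled to calcium, loaded with no-wash calcium dye. Compound added with 180 s kinetic read for agonism, then EC20 dopamine and a further 180 s read for potentiation.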
D2 PAM-2: Beta-Arrestin HTS for Positive Allosteric Modulators of the Human D2 Dopamine Receptor: Potentiators. DiscoveRx D2 beta-arrestin cells, luminescence, 90 min; 100% = 57 uM dopamine signal. potentiation, % (no concentration beside the values). hit rate 0.23% among 360,000. AID 624464, 2012; in the data active = potentiation above about 50%; inconclusive = mostly about 30% to 49%
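PathHunter beta-arrestin assay in DiscoveRx D2 cells. Compounds were added with an EC20 of dopamine (50 nM final) for 90 min at 37 deg C. Luminescence was read 1 h after detection reagent, with 57 uM dopamine as the EC100 control.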
* = called active by the depositor. Compounds with a hit are over-represented: about 2.4% of the library has one in this group of screens.

What do the screens show for `O=C(O)c1cccc2c(-c3ccccc3)c(-c3ccccc3)[nH]c12`?
D2 ag-1: -1; D2 ag-2: 0; D2 antag: 11; D2 PAM-1: -2; D2 PAM-2: 1

What do the screens show for `CC1CCC(=NNC(=O)Cc2ccccc2)CC1` (configuration not stated)?
D2 ag-1: 0; D2 ag-2: 1; D2 antag: 43*; D2 PAM-1: -10; D2 PAM-2: 9

Results for COCCCn1c(SCC(=O)Nc2ccc(NC(=O)c3ccco3)c(OC)c2)nc2ccccc2c1=O ?
D2 ag-1: -1; D2 ag-2: -1; D2 antag: -31; D2 PAM-1: 8; D2 PAM-2: 9

Results for O=C(CCN1CCCCC1=O)NC1CCCN(Cc2ccc(Cl)cc2)C1 (configuration not stated) ?
D2 ag-1: 0; D2 ag-2: -1; D2 antag: 13; D2 PAM-1: 2; D2 PAM-2: 21

How did CCOC(=O)N1CCC(NCCNC(=O)c2ccc(F)cc2)CC1 do in these assays?
D2 ag-1: 5; D2 ag-2: -1; D2 antag: 66*; D2 PAM-1: -25; D2 PAM-2: -21

What do the screens show for `CCOC(=O)CSc1nc2cc(OC)c(OC)cc2c2nc(-c3ccccc3)nn12`?
D2 ag-1: 1; D2 PAM-1: 0

What do the screens show for `O=C(NCCN1CCN(C(=O)c2cccc(Br)c2)CC1)C(=O)Nc1ccc(Br)cc1`?
D2 ag-1: 0; D2 ag-2: -2; D2 antag: 3; D2 PAM-1: 2; D2 PAM-2: -9

What do the screens show for `CCCNC(=O)c1ccc2c(=O)c(O)c(-c3cccc(Br)c3)[nH]c2c1`?
D2 ag-1: 0; D2 ag-2: -1; D2 antag: 5; D2 PAM-1: -15; D2 PAM-2: -5

What do the screens show for `COC(=O)c1ccccc1NC(=O)c1cnn2c(C(F)F)cc(C3CC3)nc12`?
D2 ag-1: -2; D2 ag-2: -1; D2 antag: -27; D2 PAM-1: 33*; D2 PAM-2: 15

Results for CC(=O)N1CCN(C(=O)c2ccc(NS(=O)(=O)c3cc(C)ccc3C)cc2)CC1 ?
D2 ag-1: 0; D2 ag-2: 0; D2 antag: 3; D2 PAM-1: 3; D2 PAM-2: 17

Results for Cc1ccc(NC(=O)CN2C(=O)NC3(CCCC3)C2=O)c(Cl)c1 ?
D2 ag-1: -1; D2 ag-2: -1; D2 antag: -16; D2 PAM-1: 15; D2 PAM-2: -4

What do the screens show for `N/C(=N\OC(=O)c1cccc(Br)c1)c1ccc(Br)cc1`?
D2 ag-1: 0; D2 ag-2: 13; D2 antag: 7; D2 PAM-1: -5; D2 PAM-2: 100*

What do the screens show for `CN(C)S(=O)(=O)c1ccc(N2CCCC2)c(C(=O)NNC(=O)COc2ccccc2F)c1`?
D2 ag-1: 1; D2 ag-2: -1; D2 antag: 57*; D2 PAM-1: -5; D2 PAM-2: 2

How did C/C(CC1CC(COCCC(C)C)OC1=O)=N\NC(N)=S (configuration not stated) do in these assays?
D2 ag-2: -1; D2 PAM-2: 2

Results for OCc1ccccc1OCCCN1CCC(Cc2ccccc2)CC1 ?
D2 ag-1: 2; D2 ag-2: -2; D2 antag: 41*; D2 PAM-1: -22; D2 PAM-2: -15

Results for Cc1c(Cl)cccc1NC(=S)NC1CCN(Cc2ccccc2)CC1 ?
D2 ag-1: 1; D2 ag-2: 1; D2 antag: 85*; D2 PAM-1: -22; D2 PAM-2: -38

Results for CC1=C(C(N)=O)C(c2cccnc2)n2nc(SCc3ccccc3Cl)nc2N1 (configuration not stated) ?
D2 ag-1: -2; D2 ag-2: 0; D2 antag: 35*; D2 PAM-1: 0; D2 PAM-2: 1

How did CCOC(=O)C1=C(COc2ccccc2)NC(=O)NC1c1ccc2ccccc2c1 (configuration not stated) do in these assays?
D2 ag-2: -1; D2 PAM-2: -1

How did COCCCN1C(=O)c2ccc(C(=O)N3CCN(c4ccccc4OC)CC3)cc2C1=O do in these assays?
D2 ag-1: 0; D2 ag-2: -2; D2 antag: 2; D2 PAM-1: -9; D2 PAM-2: -6

Results for O=S(=O)(Nc1cc(Cl)ccc1-n1cncn1)c1ccccc1Cl ?
D2 ag-1: 0; D2 ag-2: 0; D2 antag: 4; D2 PAM-1: 5; D2 PAM-2: -16

What do the screens show for `C=CCOc1ccc(/C=C/C(=O)OCC(=O)NCC2CCCCC2)cc1`?
D2 ag-1: -1; D2 ag-2: -2; D2 antag: 5; D2 PAM-1: 14; D2 PAM-2: -33

What do the screens show for `O=S(=O)(c1ccc(Br)cc1)N1CCN=C1SCc1cccc(F)c1`?
D2 ag-1: 1; D2 ag-2: 7; D2 antag: -3; D2 PAM-1: -1; D2 PAM-2: 0

What do the screens show for `Cc1cccc(C)c1NC(=O)C(=O)NCCCN1CCOCC1`?
D2 ag-2: -6; D2 PAM-2: 18

Results for O=[N+]([O-])c1cc(-n2cnnn2)ccc1N1CCC(Cc2ccccc2)CC1 ?
D2 ag-1: 0; D2 ag-2: 2; D2 antag: 32*; D2 PAM-1: -12; D2 PAM-2: 9

Results for CC(C)c1ccc(NC(=S)N2CCN(Cc3ccccc3)CC2)cc1 ?
D2 ag-1: 0; D2 ag-2: -3; D2 antag: -15; D2 PAM-1: 3; D2 PAM-2: -4

Results for c1ccc2c(CC3=NCCN3)cccc2c1 ?
D2 ag-1: 14; D2 ag-2: -4; D2 antag: -5; D2 PAM-1: 22; D2 PAM-2: -20

What do the screens show for `COc1cc(C(=O)NCCC2=CCCCC2)ccc1OCc1c(C)noc1C`?
D2 ag-1: 0; D2 ag-2: -8; D2 antag: 32*; D2 PAM-1: -10; D2 PAM-2: -3

Results for CCOC(=O)c1ccc(NC(=O)CSC2=NC(=O)C(CC)C(=O)N2)cc1 (configuration not stated) ?
D2 ag-1: 1; D2 ag-2: -3; D2 antag: 47*; D2 PAM-1: 4; D2 PAM-2: -14
